In all, about 210,000 compounds went through this assay and about 5,900 (2.8%) were called active. Another 5% or so got no clear call; they are omitted. The full list was thinned out, with actives kept by preference. A number with no mark means an inactive call. Calls come from the whole dose curve; as a rule, active = well fitted activation curve with a large enough effect; inconclusive = small, poorly fitted or top-dose-only effect; inactive = no such curve, though single readings can be large or run the other way.
Potency is the fitted concentration of half-maximal effect.

A short description of this test: qHTS Assay for Enhancers of SMN2 Splice Variant Expression. For activity change, positive = activation: % of control where 0% means no effect. Note: nearly all actives have a fitted effect of over 55% in size. The settings on record: HEK293 SMN2-luciferase splicing reporter, luminescence, 30-36 h; series mostly up to 46.1 µM; activity change, positive = activation: at the top concentration. The text has this: NIH Chemical Genomics Center [NCGC] NIH Molecular Libraries Probe Production centers Network [MLPCN] MLPCN Grant: R03 MH084179-01 Assay Submitter (PI): Elliot Androphy NCGC Assay Overview: Spinal muscular atrophy (SMA) is caused by insufficient levels of the survival motor neuron protein SMN. The SMN locus on chromosome 5q13 contains two inverted copies of SMN called SMN1 and SMN2 which are 99% identical at the amino acid level. SMN1 is a fully functional protein and SMN2 skips exon 7 90% of the time. Skipping of exon 7 produces non-functional protein product. 10% of the SMN2 protein includes exon 7 and is fully functional. In the SMA disease state, mutations in the SMN1 locus are the cause of the disease state. Because only 10% of SMN2 is of the fully functional form, it is not sufficient to overcome the deficiency produced by the loss of the SMN1 product. A therapy that either increase the amount of SMN2 product made or to increase the inclusion of exon 7 has been proposed for the treatment of SMA. We have designed an assay to identify small molecules that can increase the amount of functional SMN2 product by appending a luciferase reporter gene after the native SMN2 gene, such that inclusion of exon 7 in the expressed product places the luciferase sequence in frame, thus generating functional luciferase enzyme.
NCGC Assay Protocol Summary: This screen utilizes a luciferase reporter gene assay, combining the promoter and splicing based cassettes in tandem with the major portion of the native SMN2 cDNA, and then transfected into HEK293 cells. Compounds that increase luciferase signal presumably enhance expression of the functional SMN2 splice variant. Passaging media contained DMEM w/ glutamax (+phenol red) 10% FCS, 1x pen/strep, 200 ug/ml hygro, 1x sodium pyruvate. Assay media contained DMEM w/ glutamax (-phenol red) 10% FCS, 1x pen strep, 1x pyruvate Sequence, Parameter, Value, Description (1) Cells, […], 2000 cells/well, 1536 TC treated White solid bottom plate (2) Time, 10-12 hours, 37C 5% CO2 (3) Compound, 23 nl, MLSMR Library (4) Control Compound, 23 nL, Sodium butyrate st 4.5mM (final) conc (5) Time, 30-36 hours, 37C 5% CO2 (6) Reagent, 3 ul, One Glo (TM) from Promega (7) Time, 5-15 minutes, Room temp (8) Detector, Viewlux: luminescent read, 60 second integration, high speed 2x binning Keywords: Spinal muscular atrophy, SMA, SMN2, high throughput screening, MLSMR, MLPCN, NIH Roadmap, qHTS and NCGC
On the technique in general: qHTS replaces the single test concentration by a dilution series.
Consider `O=C(NCc1ccco1)c1cccn2c(=O)c3c4c(sc3nc12)CCCC4`, for which the “activity change, positive = activation” value was -28.6%.

With `COc1ccccc1CNC(=O)CCn1c(=O)c2ccccc2n(CC(=O)Nc2ccc(Br)cc2F)c1=O`, the “activity change, positive = activation” value was 5.14%.

Consider `Cc1nc2ccccc2cc1C(=O)N/N=C/c1ccc([N+](=O)[O-])cc1`, for which the “activity change, positive = activation” value is -19.1%.

Take `Cc1ccc(CNC(=O)C2CCN(S(=O)(=O)c3ccc4nc5c(c(C(=O)O)c4c3)CC(C)CC5)CC2)cc1` (configuration not stated): the “activity change, positive = activation” value was 4.28%.

Turning to `O=C1CC(c2ccc(F)cc2F)c2cc3c(cc2N1)OCO3` (configuration not stated), the “activity change, positive = activation” value is 1.33%.

As for `CC(C)c1ccc(C2CC(=O)N3CN(C4CCCCC4)CSC3=C2C#N)cc1` (configuration not stated), the “activity change, positive = activation” value is -3.71%.

On to `O=C(Nc1cc(C(F)(F)F)ccc1Cl)c1cc2nc(-c3ccc4c(c3)OCO4)cc(C(F)(F)F)n2n1`, for which the “activity change, positive = activation” value was -0.044%.

Regarding `CCCC12CN3CC(C)(CN(C1)C3c1ccccc1Cl)C2=O` (configuration not stated), the “activity change, positive = activation” value is 3.3%.

Consider `O=C(CCn1c(SCC(=O)c2ccccc2)nc2ccccc2c1=O)NCc1ccc(F)cc1`, for which the “activity change, positive = activation” value is 2.41%.

As for `CSc1nc2ccc(NC(=O)c3c(F)cccc3F)cc2s1`, the Potency was 12.6 µM (active).

On to `Cc1occc1C(=O)Nc1nnc(C2CCCCC2)s1`, for which the “activity change, positive = activation” value was 11.1%.

Turning to `Cc1ccc(-n2c(SCC(=O)Nc3cccc(F)c3)nc3c(oc4ccccc43)c2=O)cc1C`, the “activity change, positive = activation” value is -7.05%.

For the compound `Cc1ccc(Cc2nc(-c3cccc(C)c3)no2)cc1`, the Potency is 11.2 µM (active).

With `COc1ccc(OC)c(NC(=O)/C=C/c2ccc(C)o2)c1`, the “activity change, positive = activation” value was -0.29%.

As for `COc1ccc(NC(=O)c2c(C)oc3c2CCCC3)cc1`, the “activity change, positive = activation” value was -13.5%.

Take `CCOC(=O)c1cc2c(=O)n3ccccc3nc2n(CCCOC)c1=NC(=O)C(C)(C)Oc1ccc(Cl)cc1`: the “activity change, positive = activation” value was 9.26%.

For the compound `COc1ccc(C(F)(F)F)cc1NC(=O)c1sc2nc(-c3cccs3)ccc2c1N`, the “activity change, positive = activation” value was 11%.

For the compound `CSCCC(NS(=O)(=O)c1ccc2c(c1)oc(=O)n2C)C(=O)NCc1ccccc1` (configuration not stated), the “activity change, positive = activation” value was -3.7%.

Consider `COc1cccc(Cn2c(SCc3ccc(C(=O)N4CCC(C)CC4)cc3)nc3ccncc32)c1`, for which the “activity change, positive = activation” value is -57.7%.

As to `COC(=O)c1sccc1NC(=O)c1csc2c1CCCC2`, the “activity change, positive = activation” value was 32.6%.

As for `COc1ccccc1CNC(=O)c1ccc(NC(=O)N2CC(C)Sc3ccccc32)cc1` (configuration not stated), the “activity change, positive = activation” value was -0.38%.

With `COc1ccccc1-c1nc(SC)n[nH]1`, the “activity change, positive = activation” value was 12.2%.

With `COc1ccc(-c2noc(CSc3nnc(-c4ccccc4)n3-c3ccc(F)cc3)n2)c(OC)c1`, the “activity change, positive = activation” value is 27.6%.

For the compound `Cn1cc([N+](=O)[O-])c(C(=O)Nc2cnn(Cc3ccc(F)cc3)c2)n1`, the “activity change, positive = activation” value is -2.65%.

In the case of `Cc1cc(-c2csc(N)n2)c(C)n1Cc1ccccc1`, the “activity change, positive = activation” value is -2.13%.

With `O=[N+]([O-])c1ccccc1NCc1ccccc1Cl`, the “activity change, positive = activation” value was -8.19%.

Take `COc1ccccc1N1CCN(C(=O)c2cn(-c3ccccc3)nc2-c2cccnc2)CC1`: the Potency is 22.4 µM (active).

As to `O=[N+]([O-])c1cc(C(F)(F)F)ccc1NN=C1CCCC1`, the “activity change, positive = activation” value was 5.28%.

For the compound `O=C(Nc1cc(N2CCOCC2)ncn1)NC1(C(F)(F)F)Oc2ccc(Cl)cc2O1` (configuration not stated), the Potency is 20 µM (active).

For the compound `c1ccc(-c2ccccc2OCCN2CCCCC2)cc1`, the “activity change, positive = activation” value is -8.62%.

Regarding `Cc1ccc(NC(=O)NC(=O)N(C2CCCCC2)S(=O)(=O)c2ccccc2)cc1`, the Potency was 7.94 µM (active).

`O=C(CSC(=S)N1CCOCC1)c1ccccc1`: the Potency was 0.794 µM (active).

In the case of `COc1cccc(NC(=O)N(Cc2cn(C)c3ccccc23)C2CCCCCC2)c1`, the “activity change, positive = activation” value is -10.9%.

For the compound `Cc1ccc(/C=N\n2c(-c3ccccc3)n[nH]c2=S)s1`, the “activity change, positive = activation” value is 8.49%.

As for `COc1ccc(-c2cc(-c3ccccc3)nc3c2COc2ccc(Cl)cc2-3)cc1`, the “activity change, positive = activation” value is 2.81%.

Regarding `Cn1c(CC(=O)Nc2ccccc2)nnc1SCC(=O)c1ccccc1`, the “activity change, positive = activation” value is -15.5%.

`CCC1CCCCN1Cc1c(O)ccc2c(=O)c(Oc3ccccc3Cl)c(C(F)(F)F)oc12` (configuration not stated): the “activity change, positive = activation” value was -6.73%.

Take `Cc1cccc(C(C)C)c1NC(=O)C(NS(=O)(=O)c1cccc2nsnc12)c1ccccc1` (configuration not stated): the “activity change, positive = activation” value is -1.11%.

As to `CCN(CC)S(=O)(=O)c1cc(C(=O)Nc2ccccn2)ccc1C`, the Potency was 22.4 µM (active).

For the compound `O=C(c1ccc2c(c1)N(Cc1ccccc1)C(=O)c1ccccc1S2(=O)=O)N1CCCC1`, the “activity change, positive = activation” value is -0.292%.

With `CCOc1ccc(S(=O)(=O)c2cn(Cc3ccc(OC)cc3)c3ccc(F)cc3c2=O)cc1`, the “activity change, positive = activation” value is -6.28%.

As to `O=C(Nc1cccc(NC(=O)c2ccc(Br)cc2)c1)c1ccccc1`, the “activity change, positive = activation” value is 1.19%.

`C/C(=N/NC(=O)CCc1ccccc1)c1ccco1`: the “activity change, positive = activation” value was -2.85%.

In the case of `S=c1[nH]nc(-c2cccnc2)n1/N=C/C(Cl)=C\c1ccccc1`, the Potency was 12.6 µM (active).

`COc1ccc(-c2csc(-c3cccs3)n2)cc1OC`: the Potency is 14.1 µM (active).

For the compound `CCOC(=O)N1CCc2c(sc3c2c(=O)n(-c2ccc(CC)cc2)c(=O)n3C)C1`, the “activity change, positive = activation” value was -4.84%.

For `CCOc1cccc(/C=C/c2ccc3ccccc3n2)c1OC(C)=O`, the Potency was 1.58 µM (active).

As to `CCOC(=O)c1ccccc1NC(=O)c1nn(-c2ccc(OC)c(Cl)c2)c(=O)c2c1c1ccccc1n2C`, the “activity change, positive = activation” value is -6.12%.

With `c1cnn(-c2cc(N3CCOCC3)ncn2)c1`, the “activity change, positive = activation” value is -14%.

As for `CC1=C(C(=O)OCC2CCCCC2)C(c2c(F)cccc2Cl)CC(=O)N1` (configuration not stated), the “activity change, positive = activation” value was -17.8%.

For `CN(C)c1ccnc2sc3c(=O)n(Cc4ccccc4)cnc3c12`, the “activity change, positive = activation” value is -24%.

As to `COc1ccc(-c2c(C)nn3c(N4CCC(C(=O)NCCC(C)C)CC4)cc(C)nc23)cc1OC`, the “activity change, positive = activation” value is -0.433%.

The values above are taken from PubChem BioAssay AID1458 (National Center for Advancing Translational Sciences (NCATS), 2008).
